assay: blood-stage malaria parasite viability loss – strain 3D7, DAPI fluorescence, 100 nL, primary screen (AID 1184);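 also: parasites grown inside human red blood cells in medium with human serum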; conditions: P. falciparum 3D7 growth, 3 d, higher = more signal

SMILES	z-score
COC(=O)[C@@H]1CC[C@H](C)[C@@H](c2ccc(Br)cc2)N1	0.165
CCc1cc2c(nc1CC)CCN(CCC(C)=NOC(C)CN1CCCCc3nc(C)c(C)cc31)C2 (stereo unspecified)	-1.86
CCOC(=O)[C@H](Cc1ccccc1)NC(=O)CCC1CC(OC(=O)NCc2ccc3c(c2)OCO3)CC2(CCCC(COC(=O)NCCOc3ccccc3)O2)O1 (stereo partly specified)	-1.57
COC(=O)[C@@H]1CC[C@H](C)[C@@H](c2ccc(C)cc2)N1C(=O)c1ccc(C=NOC[C@H]2O[C@H](c3ccccc3)C=C[C@@H]2Oc2ccc(OC)cc2)cc1	-1.14
COC(=O)CC=C[C@@H](C)[C@@H](C=NOC[C@@H](C)[C@H](OCc1ccccc1)C(C)C)OC	-0.469
CCOC(=O)CCN1C(=O)[C@H]2[C@@H]3C(=CC[C@H]2C1=O)C(=O)[C@H]1O[C@H]1[C@H]3O	-1.5
CC(CCN1CCCc2nc(C)c(C)cc21)=NOC[C@@H](C)[C@H](OCc1ccccc1)C(C)C	-0.342
O=C1[C@H]2CCn3c(=O)n(Cc4cc5c(cc4Cl)OCO5)c(=O)n3[C@H]2[C@H](O)[C@@H]2O[C@H]12	0.0829
CCC1=NOC(CCC2CC(OC(=O)NCc3cccc4c3OCO4)CC3(CCCC(COC(=O)NCCc4ccc(Cl)cc4)O3)O2)C1 (stereo unspecified)	-0.184
C=CC[C@@H]1C=C[C@H](ON=CC[C@@H]2C=C[C@H](OC(C)=O)[C@@H](COC(C)=O)O2)[C@@H](CO)O1	0.422
CO[C@@H]1COC(=O)[C@H](COCc2ccccc2)NC(=O)CC=C[C@@H](C)[C@H](OC)COC(=O)[C@@H](C)NC(=O)CC=C[C@H]1C	0.591
O=C1C[C@@H](O)[C@@H](O)[C@@H]2[C@@H]3C(=O)N(Cc4ccccc4)C(=O)[C@@H]3CC[C@H]12	-0.331
CC(C)CN1CCc2nc(-c3ccccc3)c3c(c2C1)CO[C@@H](C)C3	-0.927
COC(=O)[C@@H]1CC[C@H](C)[C@@H](c2ccc(Br)cc2)N1C(=O)C(F)(F)F	-0.541
CC(C)[C@@H](OCc1ccccc1)[C@H](C)C=NO[C@H](C)c1cn([C@@H]2COC[C@H]2O)nn1	1.61
CCN1C(=O)[C@H]2[C@H]3[C@H](O)[C@H](O)CC(=NO[C@@H](C)c4cc(-c5c(C)cc(C)cc5C)no4)[C@@H]3CC[C@H]2C1=O	0.563

SMILES	z-score
CCOC(=O)NN=C1C[C@@H](O)[C@@H](O)[C@@H]2[C@@H]3C(=O)N(CC)C(=O)[C@@H]3CC[C@H]12	0.613
CON(C)C(=O)c1nnc2c(n1)[nH]c1ccccc12	0.763
CCc1cc2c(nc1CC)CCN(CCC(C)=NOCC[C@@H]1C=C[C@H](OC(C)=O)[C@@H](COC(C)=O)O1)C2	-0.876
CC(C)CON=C1C[C@@H](O)[C@@H](O)[C@@H]2[C@@H]3C(=O)N(c4ccc(F)cc4F)C(=O)[C@@H]3CC[C@@H]12	-1.66
COC(=O)CC=C[C@@H](C)[C@@H](C=NOC[C@@H](O)COCc1ccco1)OC	0.715
C[C@H]1CC[C@H]2C(=O)O[C@H](CO)CN2[C@@H]1c1ccc(Br)cc1	0.389
COC(=O)[C@H](C)NC(=O)CCC1CC(OC(=O)NCc2ccc3c(c2)OCO3)CC2(CCCC(COC(=O)NCCCN3CCCC3=O)O2)O1 (stereo partly specified)	-1.84
CC(C)CON=C1C[C@@H](O)[C@@H](O)[C@@H]2[C@@H]3C(=O)N(C(C)(C)C)C(=O)[C@@H]3CC[C@@H]12	-1.62
COC(=O)[C@H](C)NC(=O)CCC1CC(OC(=O)NCCc2ccc(F)cc2)CC2(CCCC(COC(=O)NCc3ccccc3)O2)O1 (stereo partly specified)	-1.93
O=C1[C@H]2[C@H]3[C@H](O)[C@H](O)CC(=NO[C@@H]4O[C@H](CO)[C@@H](O)[C@H](O)[C@H]4O)[C@@H]3CC[C@H]2C(=O)N1C[C@@H]1CCCO1	-1.49
CC(CCC(=O)OC[C@H]1O[C@H](C#Cc2ccccc2)C=C[C@@H]1Oc1ccc(C)cc1)=NO[C@@H](C)c1cc(-c2c(C)cc(C)cc2C)no1	-1.36
COC(=O)[C@H](C)NC(=O)CCC1CC(OC(=O)NCc2cccc3ccccc23)CC2(CCCC(COC(=O)NCCOc3ccccc3)O2)O1 (stereo partly specified)	-0.372
Cc1cc2c(nc1C)CCCCN2CC(O)CN1CCCc2nc(-c3ccc(Br)cc3)ccc21 (stereo unspecified)	0.528
COC(OC)[C@@H](C)[C@H](OC)[C@@H](C)[C@H](OC)c1ccccc1	0.129
CCCC[C@H]1CN2[C@@H](CC[C@@H](C)[C@@H]2c2ccc(Br)cc2)C(=O)O1	-0.278
